The list is not random: actives were taken first. Their share in the collection is about 0.98%.
cardiac RTF act = cardiac RTF calcium sensitivity activators, primary screen, biochemical, IANBD-TnC fluorescence, EC20 calcium; Troponin I, cardiac muscle (Homo sapiens) + Troponin T, cardiac muscle (Homo sapiens) + …; 340,000 tested, 0.24% active; AID 493008, 2010; IANBD-labeled TnC RTF fluorescence at EC20 calcium; 0% EC20 calcium, 100% full calcium; activation, % at 7.2 µM;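 active means activation above the mean over all tested compounds plus 3 SD, cut at about 30% in these data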;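 further: rise in fluorescence read as greater calcium sensitivity of cardiac thin filaments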
Cardiac RTF inh = cardiac RTF calcium sensitivity inhibitors, primary screen, biochemical, IANBD-TnC fluorescence, EC70 calcium | Troponin I, cardiac muscle (Homo sapiens) + Troponin T, cardiac muscle (Homo sapiens) + … | IANBD-labeled cardiac RTF, Ca2+ fluorescence | inhibition, % at 7.15 µM | 340,000 tested, 0.12% active;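 active means inhibition above the mean inhibition of all tested compounds plus 3 SD, cut at about 17% in these data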;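 further: assay run at fixed EC70 calcium of 1.6 mM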
LANA DNA inh = inhibitors of KSHV C-LANA binding to DNA, primary screen, biochemical, fluorescence polarization, FAM-LBS DNA, MBP-C-LANA, single point; inhibition, % at 9 µM; Kaposi's sarcoma herpesvirus LANA C-terminal domain (residues 932-1162) DNA binding; 340,000 tested, 0.078% active;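 active means highest replicate inhibition at or above 60% at 9 µM, even if other replicates fall short; inactive means all replicates below 60% inhibition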;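 further: 0% = neutral control wells and 100% = 4 µM acridine orange control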
Keap1-Nrf2 PPI = Keap1-Nrf2 protein-protein interaction inhibitors, primary screen, biochemical, fluorescence polarization, single point; Kelch-like ECH-associated protein 1 (Homo sapiens), Q14145; Keap1 Kelch-Nrf2 peptide fluorescence polarization, 1536-well; inhibition, % at 9.4 µM; 340,000 tested, 0.15% active; in the data active means inhibition above about 12%;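 further: human Keap1 Kelch domain with fluorescein labeled Nrf2 9mer peptide probe; 0% = neutral control wells and 100% = peptide positive control; higher means more block of Keap1 binding to Nrf2 peptide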
LANA-H2B inh = blockers of LANA interaction with H2A/H2B – biochemical, FP readout, HTS, primary screen | cell-free LANA-H2A/H2B peptide, fluorescence polarization | 320,000 tested, 0.6% active | inhibition, % (no concentration beside the values) | AID 2629, 2010; in the data active means inhibition mostly above about 10%, no sharp cut-off; inactive means mostly below about 6.7%
* hit, by the source's call.

How did O=C(CN1C(=O)C2CC=CCC2C1=O)NCC1COc2ccccc2O1 (stereo not given) do in these assays?
cardiac RTF act: 5.7; Cardiac RTF inh: 1.8; LANA DNA inh: -0.4; Keap1-Nrf2 PPI: -4.2; LANA-H2B inh: 51.3*

Results for CC(=O)c1cccc(OCc2cc(C(=O)N3CCC(N4CCCCC4)CC3)no2)c1 ?
cardiac RTF act: 6.4; Cardiac RTF inh: 0.6; LANA DNA inh: -1.0; Keap1-Nrf2 PPI: -2.3; LANA-H2B inh: -2.3

What do the screens show for `CC(C)N1C(=O)S/C(=C\c2ccc(-c3ccc(Cl)c(C(=O)O)c3)o2)C1=O`?
cardiac RTF act: 1.2; Cardiac RTF inh: 5.2; LANA DNA inh: 0.9; Keap1-Nrf2 PPI: -4.3; LANA-H2B inh: -0.2

How did CCn1cc(C(=O)OCC(=O)N(C)Cc2ccccc2)c(=O)c2ccc(C)nc21 do in these assays?
cardiac RTF act: 0.8; Cardiac RTF inh: 4.8; LANA DNA inh: -0.1; Keap1-Nrf2 PPI: -2.1; LANA-H2B inh: 60.7*

How did CCS(=O)(=O)c1ccc2oc(SCC(=O)c3c(N)n(C4CC4)c(=O)[nH]c3=O)nc2c1 do in these assays?
cardiac RTF act: -1.0; Cardiac RTF inh: -3.2; LANA DNA inh: 0.9; Keap1-Nrf2 PPI: 4.8; LANA-H2B inh: 46.5*

How did Cn1c(=O)c(C(=O)NCCO)c(O)c2ccccc21 do in these assays?
cardiac RTF act: -3.4; Cardiac RTF inh: 0.8; LANA DNA inh: -1.3; Keap1-Nrf2 PPI: -3.3; LANA-H2B inh: 9.6*

Results for CN1CCN(C(=O)CN(CCc2ccccc2)S(C)(=O)=O)CC1 ?
cardiac RTF act: 12.5; Cardiac RTF inh: -6.4; LANA DNA inh: 0.8; Keap1-Nrf2 PPI: -2.4; LANA-H2B inh: -4.5

What do the screens show for `COc1ccccc1NC(=O)C(=O)N/N=C(\C)CC(=O)Nc1ccccn1`?
cardiac RTF act: -6.1; Cardiac RTF inh: -38.8; LANA DNA inh: -1.0; Keap1-Nrf2 PPI: -5.8; LANA-H2B inh: 24.2*

How did CCOC(=O)c1c(NC(=O)COC(=O)c2ccc(Cl)nc2)sc(C(=O)N(C)C)c1C do in these assays?
cardiac RTF act: 1.7; Cardiac RTF inh: 12.7; LANA DNA inh: -1.0; Keap1-Nrf2 PPI: -3.9; LANA-H2B inh: -1.8

How did O=C(c1ncn(Cc2ccccc2)c1C(=O)N1CCc2ccccc2C1)N1CCc2ccccc2C1 do in these assays?
cardiac RTF act: 2.3; Cardiac RTF inh: -12.3; LANA DNA inh: 1.2; Keap1-Nrf2 PPI: -2.0; LANA-H2B inh: -1.0

Results for C=CCNCCCCOc1ccc(OCC)cc1 ?
cardiac RTF act: 2.9; Cardiac RTF inh: -4.2; LANA DNA inh: -0.8; Keap1-Nrf2 PPI: -2.1; LANA-H2B inh: 0.9

What do the screens show for `CSC1=NSC2=NC(=O)/C(=C/c3coc4ccccc4c3=O)C(=N)N12`?
cardiac RTF act: 287.5*; Cardiac RTF inh: -253.0; LANA DNA inh: 23.1; Keap1-Nrf2 PPI: -85.9; LANA-H2B inh: 0.3

What do the screens show for `CC1CCN(c2ccc3c(c2)S(=O)(=O)c2cccc(C(=O)NCc4cccc(F)c4)c2C3=O)CC1`?
cardiac RTF act: 164.4*; Cardiac RTF inh: -98.5; LANA DNA inh: 3.0; Keap1-Nrf2 PPI: 2.4; LANA-H2B inh: 1.1

How did CCN(CC)c1ccc(/C=C2/SC(=O)N(C(C)C)C2=O)o1 do in these assays?
cardiac RTF act: 154.8*; Cardiac RTF inh: -114.3; LANA DNA inh: -8.8; Keap1-Nrf2 PPI: -124.3

How did CCOC(=O)C1=C(CSc2nc(-c3ccccc3)ccc2C#N)OC(N)=C(C#N)C1c1cccnc1 (stereo not given) do in these assays?
cardiac RTF act: 15.1; Cardiac RTF inh: -18.0; LANA DNA inh: 2.2; Keap1-Nrf2 PPI: -5.2; LANA-H2B inh: 1.2

What do the screens show for `COc1ccc(OC)c(/C=c2\sc3nc(-c4cccs4)nn3c2=O)c1`?
cardiac RTF act: 50.0*; Cardiac RTF inh: -2.1; LANA DNA inh: 23.6; Keap1-Nrf2 PPI: 10.5; LANA-H2B inh: -2.2

What do the screens show for `COc1cc2c(cc1OC)C(c1cc(Br)ccc1O)N(C(C)=O)CC2` (stereo not given)?
cardiac RTF act: 11.7; Cardiac RTF inh: 1.2; LANA DNA inh: -0.1; Keap1-Nrf2 PPI: 0.8; LANA-H2B inh: -2.0

How did O=C(CC(c1ccccc1)(c1ccccc1)c1ccccc1)N[C@@H](Cc1ccccc1)C(=O)O do in these assays?
cardiac RTF act: -4.2; Cardiac RTF inh: 9.4; LANA DNA inh: -0.9; Keap1-Nrf2 PPI: -0.8; LANA-H2B inh: 16.1*
